TSHR antag – human thyrotropin receptor antagonism; P16473; TSHR-expressing cells, TSH-stimulated cAMP HTRF, 2 h; stronger effect = lower value; activity change, negative = inhibition, % at 11.5 µM; actives 0.2% (n = 330,000); AID 504810;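 active means activity change below a set negative limit, meaning inhibition stronger than a set level, cut at about -70% in these data; inconclusive means activity change between two set negative limits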
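Freshly harvested TSHR cells receive pin-tooled compound, then EC80 TSH at 4nM final. After 2 hours at 37 deg C, antibody in lysis buffer and cAMP-d2 are added; 30 minutes at ambient temperature precede the HTRF read.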
B2AR arrestin – recruits beta-arrestin to the human beta2-adrenergic receptor; P07550; beta-arrestin recruitment to beta2AR, cell-based reporter; Potency, µM (titrated, usually from 46.1 µM), for inactives: top-dose activation, usual class: activators; actives 0.02% (n = 330,000); AID 492947;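 further: potency means the concentration at half of the fitted maximal effect; 0% = DMSO controls and full agonism = EC100 isoproterenol or metaproterenol; nearly all actives have a fitted effect of over 65% in size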
VP16 counter – counter-screen for ROR gamma inhibitors: Gal4-VP16 reporter. Drosophila S2 Gal4-VP16 UAS-luciferase, luminescence, 20 h. Potency, µM (series often up to 53.6 µM), for the others: top-dose activity, negative = inhibition, actives largely listed as inhibitors. actives 3.5% (n = 310,000). AID 2546;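 further: Gal4-VP16 expression switched on by copper sulfate through the metallothionein promoter; potency means the concentration at half of the fitted maximal effect; nearly all actives have a fitted effect of over 50% in size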
ELG1 repair inh – inhibitors of ELG1-dependent DNA repair in HEK293T cells | actives 2.3% (n = 330,000) | HEK293T ELG1-luciferase reporter, luminescence, 16 h; DNA damage induced by 5-fluorouridine | Potency, µM (titrated, usually from 46.1 µM), for the others: at the top dose activity change, negative = inhibition, actives largely listed as inhibitors; further: potency means the concentration at half of the fitted maximal effect; nearly all actives have a fitted effect of over 55% in size
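Quantitative HTS, concentration-response format. 2,000 cells/well co-treated with 5-fluorouridine and compound, 16 hr in 5% CO2 at 37 °C; ONE-Glo luminescence read after 30 min.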
RORg inh – ROR gamma (mouse) transcription inhibition. Drosophila S2 Gal4-RORgamma UAS-luciferase reporter, 20 h. Potency, µM (top dose mostly 53.6 µM), for the others: top-dose activity change, negative = inhibition, hits mostly inhibitors. P51450. actives 5.4% (n = 310,000); further: potency means the concentration at half of the fitted maximal effect; nearly all actives have a fitted effect of over 60% in size
Target sequence (P51450 whole entry, looked up, the tested form may be a part): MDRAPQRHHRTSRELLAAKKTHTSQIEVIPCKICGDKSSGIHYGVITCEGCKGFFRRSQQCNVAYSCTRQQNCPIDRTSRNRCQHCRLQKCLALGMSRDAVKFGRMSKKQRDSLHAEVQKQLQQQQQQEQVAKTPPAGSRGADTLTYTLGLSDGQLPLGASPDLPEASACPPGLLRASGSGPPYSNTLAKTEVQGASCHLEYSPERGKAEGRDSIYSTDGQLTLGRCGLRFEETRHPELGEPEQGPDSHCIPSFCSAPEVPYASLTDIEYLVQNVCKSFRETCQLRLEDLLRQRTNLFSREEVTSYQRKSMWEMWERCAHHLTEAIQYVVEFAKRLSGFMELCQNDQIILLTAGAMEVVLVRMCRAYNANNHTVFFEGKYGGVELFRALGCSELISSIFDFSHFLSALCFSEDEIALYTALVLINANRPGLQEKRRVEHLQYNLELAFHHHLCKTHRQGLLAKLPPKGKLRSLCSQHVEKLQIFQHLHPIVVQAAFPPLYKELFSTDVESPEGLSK
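Luciferase reporter read in Schneider cells carrying Gal4-RORγ (mouse) and UAS-Photinus luciferase; cells given compound 1 h before 700 uM copper sulfate induction, then incubated 20 h at ambient temperature.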
An asterisk follows results filed as active; ? = inconclusive; / = no result shown; [ ] = another dose, or the depositor's remark. Most compounds without a hit are left out; they make up all but 7.5% or so of the library. Unless noted, the call rests on the fitted dose curve; in most records, active means well fitted curve in the direction sought with a large enough effect; inconclusive means small, poorly fitted or top-dose-only effect, or another doubt; inactive means no such curve, though single readings can be large; an effect the other way counts as inactive or inconclusive. Unless noted, on the % scale 0 is the no-effect control and ±100 the full control effect.

SMILES | TSHR antag | B2AR arrestin | VP16 counter | ELG1 repair inh | RORg inh
c1ccc2c(N3CCCCCC3)nc(-c3ccncc3)nc2c1 | 52 | 0% | -6% | 7.3µM* | -39%
C[C@@H]1OC(OC2C(OC3CC[C@@]4(C)C5CC=C6C7CC(C)(C)CC[C@@]7(C(=O)O)CCC6(C)C5(C)CCC4[C@]3(C)CO)OCC(O)C2O)C(O)C(O)C1O (some centres undefined) | / | / | -28% | / | -34%
CCc1ccc(NC2=NCC(c3ccccc3)S2)cc1 (centres undefined) | -13 | 0% | ? | ? | 8.9µM*
COc1cc([N+](=O)[O-])ccc1NC(=S)NC(=O)CC(C)(C)C | -13 | 0% | -6% | -6% | 10µM*
Cc1ccc(-n2[nH]c(C)c(C=NC34CN5CN(CN(C5)C3)C4)c2=O)cc1C | / | / | 5% | / | -27%
N#C/C(=C(/O)COC(=O)CSc1ccc2ccccc2c1)c1nc2ccccc2[nH]1 | 1 | -1% | 14µM* | ? | 7.1µM*
Cc1ccc(C(=O)NCCCc2ccccc2)c(C)c1 | -2 | 0% | ? | ? | ?
Fc1ccc(-c2nc3n(n2)Cc2ccccc2-3)cc1 | -13 | 0% | ? | ? | 0%
CCCC1=C(C(=O)OCC)C(/C=C/c2ccccc2)n2ncnc2N1 (centres undefined) | 6 | 0% | -3% | ? | 20µM*
COc1cccc(NC(=O)CN(C)CC(=O)Nc2ccc(C)c([N+](=O)[O-])c2)c1 | -5 | 0% | ? | 18µM* | ?
COc1cc(CNn2c(C)n[nH]c2=S)cc(Br)c1OCc1ccc(F)cc1 | -8 | -1% | -2% | -16% | 10µM*
S=C(NCCc1ccccn1)Nc1cc(Cl)cc(Cl)c1 | 5 | 0% | ? | ? | 5µM*
CC1=NN(/C(=N\c2nnc(C)s2)Nc2ccc(C(C)(C)C)cc2)[C@H](c2ccc(C)cc2)S1 | -14 | 0% | ? | ? | 18µM*
COC(=O)c1ccc(COC(=O)C2CCN(S(=O)(=O)c3ccc(C)c(C)c3)CC2)o1 | -27 | -3% | / | 5% | /
CCOC(=O)C1CCN(C(=O)c2ccc(OCC(=O)Nc3ccc(OCC)cc3)c(OC)c2)CC1 | 6 | 0% | / | -17% | /
Cc1ccc(C(=O)COC(=O)c2ccc(-c3cnc4ccccc4n3)cc2)cc1C | -4 | 0% | -7% | 0% | 7%
Fc1cccc(F)c1/C=N/NC(=S)Nc1cccnc1 | 0 | ? | 3.5µM* | -6% | 1.3µM*
O=C(c1ccc2c(c1)OCO2)N1CCN(S(=O)(=O)c2ccc(Br)cc2Cl)CC1 | -5 | 0% | / | -28% | /
COc1cc(OC)cc(C(=O)NCCNC(=O)c2ccccc2)c1 | 14 | 0% | 4% | -6% | 17%
S=C(NCCCCNC(=S)NCc1ccccc1)NCc1ccccc1 | -13 | 0% | -16% | -1% | ?
CCn1cc(C(=O)O)c(=O)c2cc(F)c(N3CCN[C@@H](C)C3)c(F)c21 | / | / | -1%[17 µM] | / | -13%[16.9 µM]
COc1ccc2nc(-c3ccc(N)cc3)[nH]c2c1 | -13 | 0% | 10µM* | ? | 7.9µM*
CCCn1nc(C(=O)NCC2COc3ccccc3O2)c2ccccc2c1=O (centres undefined) | -8 | -1% | / | 21µM* | /
Cc1nn(C2CCS(=O)(=O)C2)c(Cl)c1/C=C/C(=O)OCC(N)=O (centres undefined) | -4 | 0% | 1% | 18% | -1%
c1ccc2nc3c(cc2c1)CCCCC3 | 23 | 0% | -1% | 28% | 44%
SMILES | TSHR antag | B2AR arrestin | VP16 counter | ELG1 repair inh | RORg inh
CN1/C(=C\C(=O)COC(=O)c2ccc(O)c(O)c2)C(C)(C)c2ccccc21 | -26 | 0% | ? | 21µM* | ?
O=S(=O)(c1ccccc1)N1CCC2(CCCN(c3ncccn3)C2)CC1 | / | / | 7% | / | 4%
O=C(O)c1ccc(N/N=C/C(Br)=C/c2ccccc2)cc1 | -17 | -1% | 10µM* | ? | 8.9µM*
C[C@@H](C(=O)Nc1ccc2ccccc2c1)[C@@H]1C[C@@]1(C)[C@@H](NC(=O)c1ccccc1)c1ccccc1 | 5 | -1% | 1% | 9% | 9%
CCOC(=O)c1c(N2C(=O)C=CC2=O)sc(C)c1C | -32 | 0% | -11%[0.365 µM] | ? | 4.5µM*
Cc1ccc(S(=O)(=O)OCCc2ccccc2)cc1 | / | / | -14% | / | 2%
COc1cc2c(cc1OC)C1C(=O)c3ccc4c(c3OC1CO2)C=CC(C)(C)O4 (centres undefined) | / | / | 0.13µM* | / | ?
Cc1ccc(S(=O)(=O)NCCC(=O)NCC(c2cccs2)N2CCOCC2)cc1 (centres undefined) | -3 | 0% | / | ? | /
COc1c(C)cc(Br)cc1C(=O)Nc1cccc(-c2nc3ncccc3o2)c1 | -19 | 0% | -12% | 18µM* | 10%
COc1ccccc1NC(=S)N(C(C)C)C(C)c1ccccn1 (centres undefined) | 2 | -1% | -4%[10 µM] | 3% | 13µM*
O=C(O)c1ccc(NC(=S)N2CCCCC2)cc1 | 0 | 0% | 4% | 16% | -3%
Cc1ccc2cc(/C=N/NC(=O)c3ccc(F)cc3)c(Cl)nc2c1 | -10 | 0% | 7% | 13% | -20%
OCCNc1cc(-n2nc(-c3ccccc3)cc2-c2ccccc2)ncn1 | -6 | 0% | 0% | 16µM* | 23%
CN1CCO[C@H](c2ccccc2)c2ccccc2C1 | / | / | -14%[17 µM] | / | 5%[2.98 µM]
O=C(CCCC(=O)Nc1ccccc1Br)N/N=C/c1c(F)cccc1Cl | -7 | 0% | 3% | -20% | -30%
COc1ccc(-c2csc(NC(=O)c3cc(C)oc3C)n2)cc1OC | -15 | -1% | 10% | 18µM* | 9%
CCc1nn(CC(=O)N(C)C2CCCCC2)c(=O)c2cc3cc(C)ccc3n12 | 40 | 0% | 3% | 19% | -1%
COC(=O)C1CC1C(NC(=O)[C@@H]1CCCN1)c1ccccc1 (some centres undefined) | / | / | 0% | / | -15%
CCc1ccccc1Nc1nc2ccccc2n1C | -2 | -1% | ? | -4% | 10µM*
Cc1ccc(NC(=O)CNC(=O)CC23CC4CC(CC(C4)C2)C3)c(O)c1 | 10 | 0% | / | 12% | /

Compound activity: PubChem, National Center for Advancing Translational Sciences (NCATS)
